Structures are written as SMILES.

The first assay concerns XIP peptide (Xip251-270). In words: small-molecule binders of XIP peptide, primary screen, biochemical, small-molecule microarray, fluorescence 635/667 nm, 0.5 µg/mL protein (AID 1183). The note with it: small-molecule microarray binding, fluorescence 635 nm; higher = more signal.
Turning to `COCCOC(=O)N1C(=O)[C@@]2(c3cc(C#CCCO)ccc31)[C@H](c1ccc(O)cc1)N1[C@H](c3ccccc3)[C@H](c3ccccc3)OC(=O)[C@H]1[C@@H]2C(=O)NC[C@H](O)c1ccccc1`, the composite z-score stood at 0.859.
As to `COC(=O)[C@@]1(Cc2ccc(F)cc2)[C@H]2c3cc(C(=O)N4CCCC4)n(Cc4ccc(OC(F)(F)F)cc4)c3C[C@H]2CN1C(=O)c1ccccc1`, the composite z-score amounted to 0.267.
Same read-out and setting: the value for `COc1cccc(C)c1NC(=O)O[C@H]1[C@H](OC(=O)Nc2ccccc2-c2ccccc2)[C@@H](OC(=O)Nc2ccccc2-c2ccccc2)[C@@H](OC)O[C@@H]1CO` was 0.89.
As to `COCCOC(=O)N1C(=O)[C@@]2(c3cc(C#CC4=CCCCC4)ccc31)[C@H](c1ccc(O)cc1)N1[C@H](c3ccccc3)[C@H](c3ccccc3)OC(=O)[C@H]1[C@@H]2C(=O)N1CCc2cc(OC)c(OC)cc2C1`, the composite z-score stood at 0.556.
Same read-out and setting: the value for `C=C(CCCC)C(=O)CC[C@@H](OC(C)=O)c1ccc(OCCO)cc1` was 0.607.
The same measure, in the same setting: the value for `CC(C)(C)OC(=O)CC[C@]1(C(=O)N2CCOCC2)COC(c2ccc(OCCCO)cc2)=N1` was 0.0906; that for `CC1CC/C=C\[C@H]2OC34C=CCN(CCN5CCOCC5)C(=O)[C@H]3N(C(CO)C(C)C)C(=O)[C@@H]4C2C(=O)O1` (some centres undefined) was 0.054; that for `C[C@@]1([C@@H](NS(=O)(=O)c2cccc3cccnc23)c2ccc(-c3ccccc3)cc2)C[C@H]1C1CCCCC1` was -0.209.
Same read-out and setting: the value for `COc1ccc(CCNC(=O)[C@@]2(c3ccc([N+](=O)[O-])cc3)CC(=O)N(C3CCCCC3)[C@@H]2c2ccc(CO)cc2I)cc1` was 0.671; that for `CCOC(=O)C[C@H]1[C@H](OC(=O)c2ccc(-c3ccccc3)cc2)[C@@H](NC(=O)c2ccc(-c3ccccc3)cc2)c2cc(OCCCO)ccc2N1C(=O)c1ccccc1` was 0.426; that for `CCCCC(=C=CC[C@H](O)c1ccccc1OCCO)CCO` was -0.0255.
For `CC1C2C(CCCO)=CC(C3C(=O)N(C)C(=O)C23)N1Cc1cccc(OC(F)(F)F)c1` (centres undefined), the composite z-score came to 0.806.
As for `C[C@]1(C(=O)O)c2ccccc2C(=O)N(Cc2cc(C(F)(F)F)cc(C(F)(F)F)c2)[C@H]1c1ccc(CO)cc1`, the composite z-score came to 0.816.
Still for that read-out and setting: the value for `OCCCc1cc[n+](Cc2cc3c(cc2Br)OCO3)cc1` was 0.579; that for `COc1cc(Cc2cc3c(c(CCc4ccccc4)n2)[Si](C(C)C)(C(C)C)O[C@H]3c2ccccc2)cc(OC)c1OC` was 0.202.
Same read-out and setting: the value for `O=C1C2C=CC(C(O)C(c3ccccc3)c3ccccc3)N(Nc3ccccc3F)C2C(=O)N1c1ccccc1` (centres undefined) was 0.768; that for `[N-]=[N+]=NCc1ccccc1[C@H]1OC(c2ccc(OCCCO)cc2)=N[C@@]1(CCS(=O)(=O)c1ccccc1)C(=O)NCCN1CCOCC1` was 0.816.
The same measure, in the same setting: the result for `COc1ccc(C(=O)Nc2ccc(CN3C(=O)[C@@]4(O[C@@H](CC(=O)N(CCO)Cc5ccccc5)[C@H]([Si](C)(C)c5ccc(OC)cc5)[C@H]4C)c4ccccc43)cc2)cc1` reads 0.622.
For `COc1ccc(C(=O)Nc2cccc(CN3C(=O)[C@]4(O[C@H](CC(=O)N(CCO)Cc5ccccc5)[C@@H]([Si](C)(C)c5ccc(OC)cc5)[C@@H]4C)c4ccccc43)c2)cc1`, the composite z-score worked out at 0.572.
On the same count and under the same terms, the value for `C=CC[C@]1(C(=O)NCC(O)CO)N=C(c2ccc(OCCCO)cc2)O[C@H]1c1ccccc1CN=[N+]=[N-]` (some centres undefined) was -0.201; that for `O=C1C2C=CC(C(O)C3CC=CCC3)N(Nc3ccc([N+](=O)[O-])cc3)C2C(=O)N1c1ccccc1` (centres undefined) was 0.545.
Same read-out and setting: the result for `CCCCN1CC=CC23O[C@@H]4C=CCCOC(=O)C4[C@H]2C(=O)N(CCO)[C@@H]3C1=O` (some centres undefined) reads 0.485; that for `COc1ccc([Si](C)(C)[C@@H]2[C@@H](CC(=O)N3Cc4ccccc4C[C@H]3CO)O[C@]3(C(=O)N(Cc4ccc(I)cc4)c4ccccc43)[C@H]2C)cc1`, 0.477.

Tested on in a further assay: not listed separately
Kind of assay: Plasmodium falciparum growth inhibition, primary screen, strain 3D7, DAPI fluorescence, 100 nL (AID 1184).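 Also: parasites grown inside human red blood cells in medium with human serum.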 Particulars: P. falciparum 3D7 growth, 3 d, higher = more signal.
With `COC(=O)[C@@]1(Cc2ccc(F)cc2)[C@H]2c3cc(C(=O)N4CCCC4)n(CCSCCO)c3C[C@H]2CN1C(=O)c1ccccc1`, the z-score is -1.41.
With `C[N+](C)(C)CCCC[C@@H]1NC(=O)[C@H]2C[C@@H](C(=O)NCCCCCN)[C@@H](c3ccc(O)cc3)N2C1=O`, the z-score came to 0.435.
Still for that read-out and setting: the value for `COc1c(C)cc(-c2cc3c(c(CCc4ccccc4)n2)[Si](C(C)C)(C(C)C)O[C@H]3c2ccccc2)cc1C` was -2.29.
Same read-out and setting: the result for `C=CCOC(=O)[C@H]1[C@@H]2C(=O)O[C@@H](c3ccccc3)[C@@H](c3ccccc3)N2[C@@H](c2ccc(OCCOC(=O)[C@H]3C[C@H]4C(=O)NCC(=O)N4[C@H]3c3ccc(O)cc3)cc2)[C@]12C(=O)Nc1ccccc12` reads -1.56.
Still for that read-out and setting: the result for `CCCCCCc1nc(Cc2cc(OC)c(OC)c(OC)c2)c(C)c2c1[Si](C(C)C)(C(C)C)OC2` reads -2.76; that for `CC[C@H]1C2=C3C(CC[C@H]4C(OCc5ccc(F)cc5C(F)(F)F)OC[C@](C)([C@@H]34)N(C(=O)OC(C)(C)C)C2)C(COC(C)=O)C1COC(C)=O` (some centres undefined), -1.24; that for `COCCOC(=O)N1C(=O)[C@@]2(c3cc(C#CCC(C(=O)OC)C(=O)OC)ccc31)[C@H](C(=O)N1CCc3cc(OC)c(OC)cc3C1)[C@H]1C(=O)O[C@H](c3ccccc3)[C@H](c3ccccc3)N1[C@@H]2c1ccccc1OCCO`, -2.12.
The molecule `C=C[C@@H](CO)NS(=O)(=O)c1ccc(Br)cc1` had a z-score of -0.345.
On the same count and under the same terms, the value for `[N-]=[N+]=NCc1ccccc1[C@H]1OC(c2ccc(OCCCO)cc2)=N[C@@]1(Cc1ccccc1N=[N+]=[N-])C(N)=O` was -0.885; that for `COCCCNC(=O)[C@@]1(CCC(=O)OC(C)(C)C)N=C(c2ccc(OCCCO)cc2)O[C@H]1c1ccccc1` was -0.0488.
Molecule `C=CCOC(=O)[C@@H]1[C@H]2C(=O)O[C@H](c3ccccc3)[C@H](c3ccccc3)N2[C@H](c2ccc(OCCOC(=O)[C@@H]3C[C@@H]4C(=O)N[C@@H](CC(C)C)C(=O)N4[C@@H]3c3ccc(O)cc3)cc2)[C@@]12C(=O)Nc1ccc(I)cc12` came in with a z-score of -1.51.
Molecule `CN1C2C=C(c3ccc(CO)cc3)C(C3C(=O)N(C(N)=O)C(=O)C32)C1C1CC1` (centres undefined) gave a z-score of -0.854.
On the same count and under the same terms, the result for `CC(C)(C)OC(=O)CC[C@@]1(C(=O)N2CCOCC2)N=C(c2ccc(OCCCO)cc2)O[C@@H]1c1ccccc1CN=[N+]=[N-]` reads -2.12; that for `COCCOC(=O)N1C(=O)[C@@]2(c3cc(C#CCCO)ccc31)[C@H](c1ccc(O)cc1)N1[C@H](c3ccccc3)[C@H](c3ccccc3)OC(=O)[C@H]1[C@@H]2C(=O)NC[C@H](O)c1ccccc1`, 0.0019; that for `COC(=O)[C@@]1(Cc2ccc(F)cc2)[C@H]2c3cc(C(=O)N4CCCC4)n(Cc4ccc(OC(F)(F)F)cc4)c3C[C@H]2CN1C(=O)c1ccccc1`, 0.096.
The same measure, in the same setting: the result for `COc1cccc(C)c1NC(=O)O[C@H]1[C@H](OC(=O)Nc2ccccc2-c2ccccc2)[C@@H](OC(=O)Nc2ccccc2-c2ccccc2)[C@@H](OC)O[C@@H]1CO` reads -2.26.
Take `COCCOC(=O)N1C(=O)[C@@]2(c3cc(C#CC4=CCCCC4)ccc31)[C@H](c1ccc(O)cc1)N1[C@H](c3ccccc3)[C@H](c3ccccc3)OC(=O)[C@H]1[C@@H]2C(=O)N1CCc2cc(OC)c(OC)cc2C1`: the z-score is -2.06.
Still for that read-out and setting: the result for `C=C(CCCC)C(=O)CC[C@@H](OC(C)=O)c1ccc(OCCO)cc1` reads -2.07.
Still for that read-out and setting: the result for `CC(C)(C)OC(=O)CC[C@]1(C(=O)N2CCOCC2)COC(c2ccc(OCCCO)cc2)=N1` reads 0.33.
Same read-out and setting: the result for `CC1CC/C=C\[C@H]2OC34C=CCN(CCN5CCOCC5)C(=O)[C@H]3N(C(CO)C(C)C)C(=O)[C@@H]4C2C(=O)O1` (some centres undefined) reads -0.0648; that for `C[C@@]1([C@@H](NS(=O)(=O)c2cccc3cccnc23)c2ccc(-c3ccccc3)cc2)C[C@H]1C1CCCCC1`, -0.748; that for `COc1ccc(CCNC(=O)[C@@]2(c3ccc([N+](=O)[O-])cc3)CC(=O)N(C3CCCCC3)[C@@H]2c2ccc(CO)cc2I)cc1`, -1.96.
Molecule `CCOC(=O)C[C@H]1[C@H](OC(=O)c2ccc(-c3ccccc3)cc2)[C@@H](NC(=O)c2ccc(-c3ccccc3)cc2)c2cc(OCCCO)ccc2N1C(=O)c1ccccc1` registered a z-score of -0.482.
On to `CCCCC(=C=CC[C@H](O)c1ccccc1OCCO)CCO`, for which the z-score was -0.315.
As for `CC1C2C(CCCO)=CC(C3C(=O)N(C)C(=O)C23)N1Cc1cccc(OC(F)(F)F)c1` (centres undefined), the z-score was -1.7.
Molecule `C[C@]1(C(=O)O)c2ccccc2C(=O)N(Cc2cc(C(F)(F)F)cc(C(F)(F)F)c2)[C@H]1c1ccc(CO)cc1` had a z-score of 1.06.
On the same count and under the same terms, the result for `OCCCc1cc[n+](Cc2cc3c(cc2Br)OCO3)cc1` reads -1.96.
Same read-out and setting: the value for `COc1cc(Cc2cc3c(c(CCc4ccccc4)n2)[Si](C(C)C)(C(C)C)O[C@H]3c2ccccc2)cc(OC)c1OC` was 0.578.
Same read-out and setting: the value for `O=C1C2C=CC(C(O)C(c3ccccc3)c3ccccc3)N(Nc3ccccc3F)C2C(=O)N1c1ccccc1` (centres undefined) was -0.373.
Take `[N-]=[N+]=NCc1ccccc1[C@H]1OC(c2ccc(OCCCO)cc2)=N[C@@]1(CCS(=O)(=O)c1ccccc1)C(=O)NCCN1CCOCC1`: the z-score is -2.35.
Consider `COc1ccc(C(=O)Nc2ccc(CN3C(=O)[C@@]4(O[C@@H](CC(=O)N(CCO)Cc5ccccc5)[C@H]([Si](C)(C)c5ccc(OC)cc5)[C@H]4C)c4ccccc43)cc2)cc1`, for which the z-score is -0.992.
The same measure, in the same setting: the value for `COc1ccc(C(=O)Nc2cccc(CN3C(=O)[C@]4(O[C@H](CC(=O)N(CCO)Cc5ccccc5)[C@@H]([Si](C)(C)c5ccc(OC)cc5)[C@@H]4C)c4ccccc43)c2)cc1` was -2.49.
Still for that read-out and setting: the result for `C=CC[C@]1(C(=O)NCC(O)CO)N=C(c2ccc(OCCCO)cc2)O[C@H]1c1ccccc1CN=[N+]=[N-]` (some centres undefined) reads -2.5; that for `O=C1C2C=CC(C(O)C3CC=CCC3)N(Nc3ccc([N+](=O)[O-])cc3)C2C(=O)N1c1ccccc1` (centres undefined), -0.627; that for `CCCCN1CC=CC23O[C@@H]4C=CCCOC(=O)C4[C@H]2C(=O)N(CCO)[C@@H]3C1=O` (some centres undefined), 0.211.
The same measure, in the same setting: the result for `COc1ccc([Si](C)(C)[C@@H]2[C@@H](CC(=O)N3Cc4ccccc4C[C@H]3CO)O[C@]3(C(=O)N(Cc4ccc(I)cc4)c4ccccc43)[C@H]2C)cc1` reads -2.83.

These data come from PubChem BioAssay.
